Inconclusive results are not listed. The source made the active and inactive calls. Calls come from the whole dose curve.
Experiments:
[1] = biological target: Acetylcholinesterase (Homo sapiens) (UniProt P22303); assay: Acetylcholinesterase (AChE) small molecule antagonists: colormetric cell-based qHTS assay (AID 1347395); note: nearly all actives have a fitted effect of over 30% in size
Summary of the method: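 SH-SY5Y cells, plated overnight at 37 C, were exposed to compounds for 30 min at 37 C and 5% CO2. Acetylthiocholine plus DTNB was then added, and thiocholine from endogenous AChE was quantified colorimetrically after 90 min at 37 C.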

[2] = biological target: Acetylcholinesterase (Homo sapiens) (UniProt P22303); assay: Acetylcholinesterase (AChE) small molecule antagonists: enzyme-based qHTS assay (AID 1347397); conditions: Potency: AChE enzyme activity inhibition; outcome: AChE enzyme activity inhibition; note: nearly all actives have a fitted effect of over 55% in size
Summary of the method: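 Recombinant human AChE, dispensed at 50 mU/mL, was preincubated with Tox21 10K compounds or DMSO vehicle for 30 min at room temperature. DTNB plus acetylthiocholine was then added, and thiocholine was measured colorimetrically after a further 10 min.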

[3] = biological target: Acetylcholinesterase (Homo sapiens) (UniProt P22303); assay: Acetylcholinesterase (AChE) small molecule antagonists: fluorescence cell-based qHTS assay (AID 1347398); conditions: Potency: AChE activity; outcome: AChE activity; note: nearly all actives have a fitted effect of over 50% in size
Summary of the method: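 Human SH-SY5Y cells were plated overnight at 37 C, exposed to compound for 30 min at 37 C, 5% CO2, then given acetylthiocholine plus Thiolite Green for 40 min at room temperature; thiocholine fluorescence (Ex/Em 490/520 nm) reports endogenous AChE activity.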

[4] = biological target: Acetylcholinesterase (Homo sapiens) (UniProt P22303); assay: Acetylcholinesterase (AChE) small molecule antagonists: enzyme-based qHTS assay with human liver microsomes (AID 1347399); conditions: Potency: qHTS inhibition; outcome: qHTS inhibition; note: nearly all actives have a fitted effect of over 60% in size
Summary of the method: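 Recombinant human AChE (50 mU/mL in the enzyme mix) and human liver microsomes (0.25 mg/mL final) were preincubated with compound and NADPH (0.25 mg/mL final) for 30 min at 37 C. Acetylthiocholine/DTNB was then added; thiocholine was read colorimetrically after 10 min at room temperature.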
% is set by controls: 0 for no effect and ±100 for the full control effect.

Acetylcholinesterase (Homo sapiens), sequence (P22303 whole entry, looked up): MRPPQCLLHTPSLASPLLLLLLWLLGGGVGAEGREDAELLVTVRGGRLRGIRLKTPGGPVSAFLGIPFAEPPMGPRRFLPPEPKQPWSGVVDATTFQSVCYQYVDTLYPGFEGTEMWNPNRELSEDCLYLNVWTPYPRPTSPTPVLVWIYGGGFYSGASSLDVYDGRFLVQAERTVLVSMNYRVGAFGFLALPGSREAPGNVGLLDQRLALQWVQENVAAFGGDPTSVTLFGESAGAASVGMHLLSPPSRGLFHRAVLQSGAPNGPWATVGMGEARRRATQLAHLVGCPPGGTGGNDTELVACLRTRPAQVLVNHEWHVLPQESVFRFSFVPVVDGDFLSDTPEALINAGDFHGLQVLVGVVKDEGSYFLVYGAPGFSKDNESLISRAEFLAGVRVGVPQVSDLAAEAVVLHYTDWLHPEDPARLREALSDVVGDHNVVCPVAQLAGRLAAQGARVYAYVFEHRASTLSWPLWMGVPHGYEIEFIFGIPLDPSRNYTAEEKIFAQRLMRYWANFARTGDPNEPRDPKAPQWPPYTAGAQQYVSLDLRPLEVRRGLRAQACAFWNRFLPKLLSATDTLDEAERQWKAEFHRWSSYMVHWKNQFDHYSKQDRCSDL

Cc1ccc2ccc3cccc4ccc1c2c34
inactive: Potency [1] | Potency [2] | Potency [3] | Potency [4]

CCCC(=O)OCCc1ccccc1
inactive: Potency [1] | Potency [2] | Potency [3] | Potency [4]

O=CC=C(c1ccccc1)c1ccccc1
inactive: Potency [1] | Potency [2] | Potency [3] | Potency [4]

Cc1ccccc1N=C(N)N=C(N)N
inactive: Potency [1] | Potency [2] | Potency [3] | Potency [4]

CSSc1ccoc1C
inactive: Potency [1] | Potency [2] | Potency [3] | Potency [4]

CC(=O)OC(C)C[N+](C)(C)C (configuration not stated)
inactive: Potency [1] | Potency [2] | Potency [3] | Potency [4]

CC(C)(C)c1ccccc1
inactive: Potency [1] | Potency [2] | Potency [3] | Potency [4]

CCN(CC)C(=O)N1CCN(C)CC1
inactive: Potency [1] | Potency [2] | Potency [3] | Potency [4]

COC(=O)NCCC[Si](OC)(OC)OC
inactive: Potency [1] | Potency [2] | Potency [3] | Potency [4]

CCC(C)(Oc1ccc(C2(c3ccc(OC(C)(CC)C(=O)O)cc3)CCCCC2)cc1)C(=O)O (configuration not stated)
inactive: Potency [1] | Potency [2] | Potency [3] | Potency [4]

CCn1nc(Cc2ccccc2)cc1C1CCN(C[C@H]2C[C@H](N(C)[C@@H](C(=O)O)C(C)C)C[C@@H]2c2cccc(F)c2)CC1
inactive: Potency [1] | Potency [2] | Potency [3] | Potency [4]

Clc1ccc2nsnc2c1NC1=NCCN1
inactive: Potency [1] | Potency [2] | Potency [3] | Potency [4]

CCCCCCCCSCc1cc(C)c(O)c(CSCCCCCCCC)c1
inactive: Potency [1] | Potency [2] | Potency [3] | Potency [4]

Cc1cc(C(C)(C)C)cc(C)c1CC1=NCCN1
inactive: Potency [1] | Potency [2] | Potency [3] | Potency [4]

CC(=O)OCC(=O)[C@@]1(OC(C)=O)[C@@H](C)C[C@H]2[C@@H]3C[C@H](F)C4=CC(=O)C=C[C@]4(C)[C@@]3(F)[C@@H](O)C[C@@]21C
inactive: Potency [1] | Potency [2] | Potency [3] | Potency [4]

CCCCCc1ccc(N)cc1
inactive: Potency [1] | Potency [2] | Potency [3] | Potency [4]

CC(=O)OCC(C)OC(C)=O (configuration not stated)
inactive: Potency [1] | Potency [2] | Potency [3] | Potency [4]

O=C(O)C(=O)Cc1c[nH]c2ccccc12
inactive: Potency [1] | Potency [2] | Potency [3] | Potency [4]

CCCCCCCCCCCCCCCCCO
inactive: activity, negative = inhibition [1] 0.97% [at 23.6 µM] | activity change, negative = inhibition [2] -1.09% [at 23.6 µM] | activity change, negative = inhibition [3] 0.561% [at 23.8 µM] | activity change, negative = inhibition [4] 3.32% [at 23.6 µM]

CCCCCCCCOCCCN
inactive: Potency [1] | Potency [2] | Potency [3] | Potency [4]

Cc1ccc(Nc2ccc(O)c3c2C(=O)c2ccccc2C3=O)cc1
inactive: Potency [1] | Potency [2] | Potency [3] | Potency [4]

CCCCCCCCCCCCCC(=O)OC
inactive: Potency [1] | Potency [2] | Potency [3] | Potency [4]

Nc1nc(N)c(-c2ccccc2)s1
inactive: Potency [1] | Potency [2] | Potency [3] | Potency [4]

O=C(Oc1ccccc1)c1cccc(C(=O)Oc2ccccc2)c1
inactive: Potency [1] | Potency [2] | Potency [3] | Potency [4]

CC(=O)OC1CCCCC1C(C)(C)C (configuration not stated)
inactive: Potency [1] | Potency [2] | Potency [3] | Potency [4]

CC12CCC(C(=O)C1=O)C2(C)C (configuration not stated)
inactive: Potency [1] | Potency [2] | Potency [3] | Potency [4]

O=C(O)c1ccc(O)c(O)c1
inactive: Potency [1] | Potency [2] | Potency [3] | Potency [4]

CC(=O)S[C@@H]1CC2=CC(=O)CC[C@]2(C)[C@H]2CC[C@@]3(C)[C@@H](CC[C@@]34CCC(=O)O4)[C@H]12
inactive: Potency [1] | Potency [2] | Potency [3] | Potency [4]

CC(C)(C)OC(=O)c1ccccc1C(=O)O
inactive: Potency [1] | Potency [2] | Potency [3] | Potency [4]

O=C(Nc1ccccc1)c1ccccc1O
inactive: Potency [1] | Potency [2] | Potency [3] | Potency [4]

COC(/C=C(\C)CCC=C(C)C)OC
inactive: Potency [1] | Potency [2] | Potency [3] | Potency [4]

C[C@H](CCC(=O)O)[C@H]1CC[C@H]2[C@@H]3C(=O)C[C@@H]4CC(=O)CC[C@]4(C)[C@H]3CC(=O)[C@]12C
inactive: Potency [1] | Potency [2] | Potency [3] | Potency [4]

C=CCOCC(O)CS(=O)(=O)O (configuration not stated)
inactive: Potency [1] | Potency [2] | Potency [3] | Potency [4]

Cc1cccc(N(C)C)c1
inactive: Potency [1] | Potency [2] | Potency [3] | Potency [4]

CC1=CC(=O)CC(C)(C)C1=O
inactive: Potency [1] | Potency [2] | Potency [3] | Potency [4]

COc1ccnc(CS(=O)c2nc3ccc(OC(F)F)cc3[nH]2)c1OC (configuration not stated)
inactive: Potency [1] | Potency [2] | Potency [3] | Potency [4]

C1C[C@@H]2[C@H]3CC[C@H](C3)[C@@H]2C1
inactive: Potency [1] | Potency [2] | Potency [3] | Potency [4]

COc1cccc(Br)c1
inactive: Potency [1] | Potency [2] | Potency [3] | Potency [4]

CC(C)(C)NCC(O)COc1cccc2c1C[C@H](O)[C@H](O)C2 (some centres not stated)
inactive: Potency [1] | Potency [2] | Potency [3] | Potency [4]

c1ccc(B(c2ccccc2)c2ccccc2)cc1
inactive: Potency [1] | Potency [2] | Potency [3] | Potency [4]

Nc1cccc2c(N)cccc12
inactive: Potency [1] | Potency [2] | Potency [3] | Potency [4]

CCCCCCCCCC#N
inactive: Potency [1] | Potency [2] | Potency [3] | Potency [4]

OC(C#CCN1CCCC1)(c1ccccc1)c1ccccc1
inactive: Potency [1] | Potency [2] | Potency [3] | Potency [4]
